The list is not random: actives were taken first. Their share in the collection is about 2.2%.
NALP1 yeast inh – NALP1 inhibition; S. cerevisiae NALP1/ASC/caspase-1 growth, X-gal OD620, 72 h; hit rate 0.61% among 280,000; inhibition, % at 10 µM; in the data active = inhibition mostly above about 24%, no sharp cut-off; inactive = mostly below about 32%
dFosB act – mouse delta FosB homodimer activation; AID 493131; hit rate 0.99% among 340,000; activation, % at 25 µM; purified delta FosB, TAMRA-CDK5 oligo fluorescence polarization; percent of positive-control signal above neutral wells; P13346;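 active = mean activation above about 17%, with every replicate also reaching it, limit read from the data, passing the limit was not always enough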
Target sequence (P13346 whole entry, looked up): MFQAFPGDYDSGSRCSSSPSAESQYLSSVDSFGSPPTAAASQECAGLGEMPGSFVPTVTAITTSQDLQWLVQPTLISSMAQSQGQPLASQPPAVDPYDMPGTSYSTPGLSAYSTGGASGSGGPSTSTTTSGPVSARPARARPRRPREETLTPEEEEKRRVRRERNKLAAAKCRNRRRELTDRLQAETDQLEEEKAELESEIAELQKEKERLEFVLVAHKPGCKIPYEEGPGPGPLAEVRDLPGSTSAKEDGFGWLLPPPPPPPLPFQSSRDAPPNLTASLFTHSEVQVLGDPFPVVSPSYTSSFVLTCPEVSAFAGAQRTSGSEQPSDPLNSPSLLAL
NALP3 yeast inh – inhibitors of NALP3 inflammasome in yeast. AID 2825. inhibition, % at 10 µM. hit rate 0.39% among 330,000. Yeast reconstituted NLRP3/ASC/caspase-1, beta-gal luminescence, 24 h;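 active = inhibition of 50% or more; inactive = inhibition below 50%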;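 also: plate controls were induced DMSO wells for no effect and uninduced yeast grown without galactose for full effect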
PolyA inhibitor – blocks polyadenylation in yeast reporter cells. AID 1875. activity score, % at 12 µM. S. cerevisiae SKY197-pL101 polyadenylation reporter, beta-gal luminescence; efflux-impaired pdr1/pdr3 knockout yeast; score 100 = 6 SD above DMSO. hit rate 0.02% among 300,000;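 active = lowest replicate activity score at least 50, where 100 means six control SD above control mean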;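 also: yeast exposed to compound for 9 h at 30 °C; higher score means more reporter readthrough which indicates perturbed polyadenylation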
EBNA-1 inhibitor – blocks EBNA-1 binding to DNA | EBNA-1 DNA binding, fluorescence polarization | inhibition, % at 14.8 µM | hit rate 0.34% among 300,000 | AID 1950; in the data active = inhibition above about 28%
ZTA counter – counter-screen for EBNA-1 inhibitors: inhibitors of Epstein-Barr virus ZTA. P03206. AID 2234. ZTA-DNA binding, fluorescence polarization. hit rate 0.15% among 320,000. inhibition, % at 11 µM; in the data active = inhibition above about 33%
Target sequence (P03206 whole entry, looked up): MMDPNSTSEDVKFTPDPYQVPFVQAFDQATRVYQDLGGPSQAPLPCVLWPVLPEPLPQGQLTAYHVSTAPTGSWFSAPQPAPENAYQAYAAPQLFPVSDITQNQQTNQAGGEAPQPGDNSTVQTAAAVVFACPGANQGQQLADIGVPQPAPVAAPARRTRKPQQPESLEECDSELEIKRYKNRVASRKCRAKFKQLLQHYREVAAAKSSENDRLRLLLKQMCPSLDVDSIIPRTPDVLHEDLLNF
NALP3 yeast conf – NALP3 inhibition confirmation in yeast. shares compounds with NALP3 yeast inh. yeast expressing human NALP3, luminescence. inhibition, % at 10 µM. hit rate 81% among 1,300. AID 435006; in the data active = inhibition above about 48%
Casp1 ASC ctr – counter-screen for NALP3 inhibitors: yeast caspase-1-ASC; shares compounds with NALP3 yeast inh; yeast expressing Caspase-1-ASC, luminescence counter screen; inhibition, % at 10 µM; hit rate 66% among 1,000; AID 488784
NALP3 retest – confirmation retest of NALP3 inhibitors in yeast. shares compounds with NALP3 yeast inh. yeast expressing human NALP3, luminescence read-out. inhibition, % at 10 µM. hit rate 53% among 1,000. AID 488794
* hit, by the source's call; ? = inconclusive; · = not tested or not shown. Rule as the data show it, unless noted: active = inhibition above about 50%; inactive = the rest.

SMILES	NALP1 yeast inh	dFosB act	NALP3 yeast inh	PolyA inhibitor	EBNA-1 inhibitor	ZTA counter	NALP3 yeast conf	Casp1 ASC ctr	NALP3 retest
COc1ccc(-c2[nH]ncc2/C=N\NC(=O)c2ccc(C(C)(C)C)cc2)cc1OC	32	-9	9	29	-13	13	·	·	·
COc1ccc(OC)c(Nc2cc(-c3ccccc3)nc(N)n2)c1	24	·	50	-17	7	10	41	49	43
O=C(Nc1cccc(Cl)c1)N1CCc2ccccc2C1	2	-2	66*	11	0	14	85*	74*	75*
CCN(CC)c1ccc2c(Cl)cc(=O)oc2c1	12	·	58*	-21	-3	-9	53*	59*	44
COc1ccc(C2=NOC(COc3ccc4c(C)cc(=O)oc4c3)C2)c(OC)c1 (configuration not stated)	·	·	19	-2	12	14	·	·	·
CCOc1ccccc1C(=O)Nc1ccccc1O	10	-4	54*	-2	3	-5	57*	56*	55*
COc1ccc(CCNC(=O)c2cccc(-n3cnnn3)c2)cc1	·	-1	1	·	·	·	·	·	·
COc1cccc(CN(C(=O)c2cccs2)C2CCS(=O)(=O)C2)c1 (configuration not stated)	-4	3	0	5	1	-11	·	·	·
COc1cc(C(=O)ON=C2C3CC4CC(C3)CC2C4)cc(OC)c1OC	18	-5	59*	-75	0	-1	92*	40	26
COC(=O)c1ccc(Oc2ccc(S(=O)(=O)N3CCCCC3)cc2N)cc1	56*	-17	88*	-11	13	-2	94*	93*	88*
Cn1nnnc1SCC(=O)NC1CCCC1	-11	3	4	-7	3	-7	·	·	·
COc1ccccc1CN1CC(C(=O)NCc2ncccc2C)CCC1=O (configuration not stated)	19	0	24	-7	6	14	·	·	·
CCc1noc(C)c1C(=O)Nc1nc2c(C)cccc2s1	·	-16	59*	-21	4	-5	74*	69*	55*
COc1cc(CNCCc2ccccc2)cc(Br)c1OCC(=O)Nc1ccccc1C	23	-14	54*	11	-3	-2	44	36	45
COC(=O)Nc1ccc(SCC(=O)c2cccc([N+](=O)[O-])c2)cc1	24	-2	54*	-32	-6	-15	63*	58*	41
C=CCn1c(SCC(=O)Nc2ccc(N3CCOCC3)cc2)nc2ccccc2c1=O	10	-1	7	12	3	11	·	·	·
O=S(=O)(c1ccc(Cl)cc1)N1CCN(c2ncnc3sccc23)CC1	·	-8	50*	·	·	·	52*	44	37
CN1CCN(Cn2cc(/C=C/C(=O)c3ccccc3)c3ccccc32)CC1	0	-11	67*	-12	1	-11	74*	·	·
CC(C)(C)OC(=O)C(C1NC(C(=O)O)C(C)(C)S1)N1C(=O)c2ccccc2C1=O (configuration not stated)	·	-3	·	·	·	·	·	·	·
Cc1cc(N2CCCC2)ccc1/C=C1\NC(=S)N(C)C1=O	3	2	51*	-51	-7	-9	50*	50*	47
Nc1ccc(CSc2ccc(Cl)cc2)cc1	6	-2	48	-23	4	6	·	·	·
COc1ccc(N(CC(=O)N2CCc3ccccc32)S(=O)(=O)c2c(C)nn(C)c2C)cc1	-15	-13	9	3	5	-7	·	·	·
Cc1cccc(NC(=O)c2ccc(S(=O)(=O)N3CCCCC3)cc2)c1	19	-5	52*	-3	-5	-7	60*	60*	52*
Cc1cc(C)c(NC(=O)CS(=O)CC(=O)N2CCN(c3ccc(F)cc3)CC2)c(C)c1 (configuration not stated)	22	-6	11	6	4	-22	·	·	·
CC(NC(=O)c1ccccc1F)C12CC3CC(CC(C3)C1)C2 (configuration not stated)	·	3	51*	-22	1	-33	60*	53*	38
SMILES	NALP1 yeast inh	dFosB act	NALP3 yeast inh	PolyA inhibitor	EBNA-1 inhibitor	ZTA counter	NALP3 yeast conf	Casp1 ASC ctr	NALP3 retest
COc1ccccc1NC(=O)NNC(=O)CCc1ccccc1	12	3	9	16	-1	-2	·	·	·
CN(CC(=O)NCCc1ccc(Cl)cc1)S(=O)(=O)c1ccc2c(c1)c(=O)n(C)c(=O)n2C	-1	3	-4	-2	-6	9	·	·	·
Cc1ccc(NC(=O)Cn2nc(-c3ccccc3)nc2-c2ccccc2)c(C)c1	36	13	18	?	11	4	·	·	·
COc1ccc(CC(=O)Nc2ccc(-c3noc(COc4ccccc4C)n3)cc2)cc1	-6	12	25	7	-4	8	·	·	·
O=C(C1=C(O)C(=O)N(CCCn2ccnc2)C1c1cccc(Br)c1)c1ccco1 (configuration not stated)	14	-3	15	-6	-9	-1	·	·	·
COc1ccc(Cn2nnnc2CN2CCc3ccccc32)cc1	2	-6	17	18	8	11	·	·	·
CC(=O)c1cn(CC(=O)Nc2cccc(C)c2C)c2ccccc12	-3	-7	3	-2	3	15	·	·	·
O=C(NCc1ccc2c(c1)OCO2)C1CCCN1C(=O)Nc1ccc(Cl)cc1 (configuration not stated)	18	1	3	3	-13	-1	·	·	·
O=C(O)c1ccccc1SC1CC(=O)N(c2cccc3ccccc23)C1=O (configuration not stated)	·	5	·	·	·	·	·	·	·
CCS(=O)(=O)c1ccc2oc(Nc3ccc(OC)cc3)nc2c1	-12	4	-116	7	-4	-5	-16	·	·
COc1cccc(NC(=O)c2cnc(SC)nc2)c1	11	-13	69*	2	0	14	72*	68*	58*
CC(O)/C=C/c1ccc2ccccc2n1 (configuration not stated)	1	9	50*	-13	3	-7	70*	37	43
Cc1nc2ccc(NC(=O)c3ccc(Cl)c([N+](=O)[O-])c3)cc2s1	33	-9	25	-17	1	-1	·	·	·
COc1ccc(OC)c(S(=O)(=O)N2CCCC(C(=O)N3CCCCCC3)C2)c1 (configuration not stated)	7	-6	16	-9	8	-6	·	·	·
COC(=O)CNc1cc(S(=O)(=O)N2CCCCC2)ccc1Oc1ccc(C(=O)OC)cc1	31	-10	66*	-3	-9	10	70*	39	29
COc1ccc(C(=O)Nc2ccc(C(=O)OCC(=O)c3ccccc3)cc2)cc1	28	8	-1	-2	-7	-6	·	·	·
c1ccc(-c2nc(Sc3ncnc4c3cnn4-c3ccccc3)n[nH]2)cc1	4	·	50	-17	6	10	69*	·	·
